# From PubChem
# Vaccinia mCherry: vaccinia inhibition (mCherry reporter); Vaccinia virus mCherry reporter infection, fluorescence; Potency, µM (doses to about 36.5 µM), without a hit: top-dose activity change, negative = inhibition, usual class: inhibitors; 310,000 compounds, 0.63% hits; calls by dose curve; tested in A549 cells; note: potency is the fitted concentration of half-maximal effect; nearly all actives have a fitted effect of over 35% in size
# FMDV antiviral: blocks foot and mouth disease virus | FMDV antiviral cell-based qHTS | Potency, µM (top dose mostly 57.9 µM), for inactives: at the top dose activity change, negative = inhibition, hits mostly inhibitors | 410,000 compounds, 1.2% hits; calls by dose curve; tested in HEK293T cells; note: read-out not given here; potency is the fitted concentration of half-maximal effect; nearly all actives have a fitted effect of over 45% in size
# HCMV antiviral: blocks human cytomegalovirus replication; HFF cells, HCMV-luciferase reporter, 72 h; stronger effect = lower value; activity change, negative = inhibition, % at 57.5 µM; 410,000 compounds, 4.5% hits; AID 1259415; in the data active = activity change below about -60%; inconclusive = no clear call, values can overlap the other calls; inactive = above about -39%
#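 Luciferase read-out from HCMV-luciferase-infected HFFs (MOI 1 PFU/cell) 72 h post infection at 37C; compounds added after 16 h cell attachment; activity normalized between buffer-only basal and Salinomycin (10uM) inhibitor controls.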
# HCV inh: HCV inhibition; Potency, µM (doses to about 41.8 µM), without a hit: top-dose activity change, negative = inhibition, hits mostly inhibitors; Huh7.5.1 HCVcc-Cre infection, luciferase reporter, 44 h; 340,000 compounds, 3.4% hits; AID 651820; note: potency is the fitted concentration of half-maximal effect
#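 Reporter virus HCVcc-Cre (~0.5 moi) infects cells exposed to compound; seeding density 1,000 cells/well with 4 h settling beforehand. Luminescence, 15 sec read, taken 44 h post-infection following a 15 min RT substrate incubation.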
# VACV Venus inh: vaccinia inhibition (Venus reporter); Vaccinia virus Venus reporter expression, fluorescence; Potency, µM (highest dose often 36.5 µM), for inactives: top-dose activity change, negative = inhibition, most hits filed as inhibitors; 330,000 compounds, 0.46% hits; AID 720580; calls by dose curve; tested in A549 cells; note: potency is the fitted concentration of half-maximal effect; nearly all actives have a fitted effect of over 30% in size
# Sm TGR block: S. mansoni TGR enzyme inhibition. Q962Y6. purified TGR, DTNB reduction, TNB absorbance 405 nm. Potency, µM (top dose mostly 114 µM), inactives show top-dose activity change, negative = inhibition, hits mostly inhibitors. 360,000 compounds, 3% hits. AID 485364; note: potency is the fitted concentration of half-maximal effect; nearly all actives have a fitted effect of over 60% in size
#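 Kinetic colorimetric format: TGR-catalysed, NADPH-driven DTNB reduction monitored via TNB absorbance. Enzyme dispensed at 20 nM; compound exposure 15 min at room temperature before reaction start.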
# Starred values were filed as active, the others as inactive; i = inactive; ? = inconclusive; . = no result shown; [ ] = dose if it differs, or a comment. Only some compounds are listed: those with a hit (about 9.3% of all), similar ones and a draw of the others. Unless noted, calls come from the whole dose curve; as a rule, active = well fitted curve in the direction sought with a large enough effect; inconclusive = small, poorly fitted or top-dose-only effect, or another doubt; inactive = no such curve, though single readings can be large; an effect the other way counts as inactive or inconclusive. % is set by controls: 0 for no effect and ±100 for the full control effect.
SMILES,Vaccinia mCherry,FMDV antiviral,HCMV antiviral,HCV inh,VACV Venus inh,Sm TGR block
Cc1cc(N)n2ncc(-c3cccc(Br)c3)c2n1,-9.3%,75.1%,24.7,?,-14.9%,3.2%
Cc1cc(C)c(NC(=O)Cn2c(=O)n(Cc3ccc(C(=O)NCc4ccco4)cc3)c(=O)c3sccc32)c(C)c1,0.3%[7.34 µM],-2.9%,-75.6*,.,-4.4%[7.34 µM],-0.8%
N#Cc1c(Br)n(C2OC(CO)C(O)C2O)c2ncnc(N)c12 (stereo not given),?,7.7%,-94.9*,?,12.6µM*,.
O=C(COC(=O)c1ccc([N+](=O)[O-])o1)NCc1ccccc1,-15.5%,-0.8%,-9.0,7.7%,-16.9%,.
CCc1ccc(C2N=C(N)Nc3nc4ccccc4n32)cc1 (stereo not given),i,0.0%,-67.0*,.,-4.8%,1.0%
OC1(c2ccc(Cl)cc2)CN(c2ccccc2)C2=[N+]1CCS2 (stereo not given),-16.3%,-29.8%,0.0,12.6µM*,-13.4%,-10.7%
CC(C)CCN1CCN(Cc2ccc(C#CC(C)(C)O)s2)CC1CCO (stereo not given),-7.1%,-12.9%,3.3,11.7%,-7.4%,-2.7%
COc1ccc(C)cc1Nc1n[n+](-c2ccccc2)c(-c2ccc(N(C)C)cc2)s1,-23.4%,?,-26.6,-25.5%,?,-7.3%
O=C1N/C(=C/c2ccc(N3CCOCC3)cc2)C(=O)N1Cc1ccc(F)cc1,-4.8%,5.3%,-21.8,-15.5%,-10.8%,-17.1%
Fc1ccc(-n2c(-c3cccs3)nc3nc4ccccc4nc32)cc1,-22.1%,-5.7%,-4.4,0.9%,-2.1%,6.0%
Cc1ccc(NC(=O)CCCN2C(=O)C(c3ccccc3)Oc3cccnc32)c(C)c1 (stereo not given),-12.1%,-12.4%,?,.,-25.0%,.
COc1ccc(OC)c(Nc2cc(-c3ccccc3)nc(N)n2)c1,?,-12.4%,-89.6*,?,?,-6.2%
CCOc1ccc(S(=O)(=O)NC2CC2)cc1C(N)=O,-5.6%,-2.2%,16.5,-0.3%,-9.4%,.
Cc1ccc(N(Cc2ccccc2)C(=O)c2ccc(S(=O)(=O)N3CCOCC3)cc2)cc1,-4.7%,54.7%,?,-6.9%,-14.1%,-7.7%
CCN(CC)CCCOc1cc2nc(N3CCCN(C)CC3)nc(NC3CCN(C)CC3)c2cc1OC,7.08µM*,.,.,.,10µM*,.
Cc1cccc(C)c1-n1nnnc1C(c1ccnc2ccccc12)N(CCC#N)Cc1ccccc1 (stereo not given),-4.8%,?,?,.,-2.9%,.
CCn1c(CC(=O)Nc2ccc(F)cc2)nnc1SCC(=O)NC1=NCCS1,i,12.3%,-26.2,21.8%,2.9%,9.9%
N#Cc1ccc(OCC(=O)NNC(=S)NC(=O)C2CC2)cc1,i,2.2%,4.4,-2.7%,-10.3%,.
O=c1c(Cl)c(NCc2ccccc2)cnn1C12CC3CC(CC(C3)C1)C2,-22.0%,37.5%,-61.2*,31.2%,-23.0%,0.5%
CCOC(=O)C1C(=O)NC(C(=O)OCC)(C(=O)OCC)C1C(C)CC (stereo not given),-3.7%,6.1%,-22.7,11.2%,-2.1%,.
CC(C)N(C(=O)[C@H]1CC(CC(=O)NCc2cccc(C(F)(F)F)c2)C(=O)N2CCc3c([nH]c4ccccc34)[C@]12C)C(C)C (stereo not given in full),-26.9%,?,13.9,10µM*,?,.
Cc1ccc(-n2c(=O)c3ccc(C(=O)NCc4ccco4)cc3n(Cc3cccc(Cl)c3)c2=O)cc1,-18.2%,-12.8%,5.8,.,-8.8%,3.4%
COc1cc(/C=C2\N=C(C)OC2=O)cc(Cl)c1OC(C)=O,.,-28.9%,-1.3,6.6%,.,10µM*
CCc1ccc(NC(=O)C(C)OC(=O)CN2C(=O)NC3(CCCC3)C2=O)cc1 (stereo not given),.,-11.4%,0.0,18.7%,.,-4.3%
CN(C)c1ccc(C(=S)N2CCCCC2)cc1,-8.3%,13.3%,16.5,10.6%,-3.9%,8.2%
SMILES,Vaccinia mCherry,FMDV antiviral,HCMV antiviral,HCV inh,VACV Venus inh,Sm TGR block
CN1CCN(CCOC2c3ccccc3CSc3ccc(Cl)cc32)CC1 (stereo not given),?,-22.1%,-37.1,?,?,-15.3%
O=C(CN1C(=O)NC2NC(=O)NC21)N/N=C/c1ccccc1F (stereo not given),.,.,.,.,.,8.2%
CCC(OC(=O)c1nsc(Cl)c1Cl)C(=O)NCc1cccs1 (stereo not given),.,3.2%,-1.5,15.5%,.,0.8%
Cc1ccc2[nH]c(C)c(/C=C/c3cc[n+](C)cc3)c2c1,?,-26.4%,-99.8*,?,227.2%,-21.5%
O=C(CC(NC(=O)C(F)(F)F)c1ccccc1)Nc1nnc(CCc2ccccc2)s1 (stereo not given),i,-17.3%,-64.7*,34.3%,-5.1%,-19.1%
O=C(N/N=C/c1ccc(Br)cc1)c1ccc(Br)o1,?,21.8%,56.9,-2.4%,?,-9.6%
C=C(C)CNC(=S)N/N=C/c1ccc(N2CCOCC2)cc1,-4.3%,-17.4%,-78.2*,?,-15.3%,-15.5%
Cc1ccc2nc(-c3ccc(NC(=S)NC4CC(C)(C)NC(C)(C)C4)cc3)sc2c1,-6.2%,62.9%,-102.0*,?,-19.6%,-27.3%
COc1ccc(CCNC(=O)CS(=O)Cc2nc(-c3cccs3)oc2C)cc1OC (stereo not given),.,5.7%,5.4,-38.3%,.,22.4µM*
Cc1ccc(CN2C(=O)c3ccccc3Sc3ccc(C(=O)NCc4ccco4)cc32)cc1,-15.1%,6.5%,-65.9*,.,-7.2%,2.2%
N#CC1=C(N)OC2=C(CN(Cc3ccccc3)C/C2=C\c2cccnc2)C1c1cccnc1 (stereo not given),.,?,-32.4,2.9%,-7.8%,22.4µM*
CSc1nnc(C)c(/C=C/Nc2ccc(F)cc2)n1,.,-42.4%,-12.4,-6.4%,-25.0%,-1.8%
O=C(NCc1ccccc1)c1nc(S(=O)(=O)Cc2ccc(F)cc2)ncc1Cl,-11.8%[7.34 µM],31.6µM*,-97.9*,.,-13.7%[7.34 µM],5.01µM*
COc1ccc2c(-c3ccccc3)cc(N3CCOCC3)nc2c1,.,?,-25.9,12.6µM*,-23.8%,-6.6%
Cc1ccc(C)c(Cn2cnc3c(cnn3-c3ccc(F)cc3)c2=O)c1,-2.9%,0.0%,-11.7,.,-10.2%,11.8%
COc1ccc(C(=O)N/C(=C/c2ccco2)C(=O)NCc2ccco2)cc1,i,-14.6%,4.6,7.7%,-7.2%,?
Cc1cccc(NC(=O)C(C)C(=O)c2ccccc2)c1 (stereo not given),.,-7.3%,-12.8,8.3%,.,9.4%
CC1CCc2c(sc(NC(=O)Cn3cnc([N+](=O)[O-])n3)c2C(N)=O)C1 (stereo not given),.,-12.6%,-62.4*,11.5%,.,4.3%
C=C(CCC(=O)c1ccccc1)C(=O)c1ccccc1,-17.1%,?,-81.3*,?,?,44.7µM*
Cc1c(-c2ccccc2)nc2c(Cl)cccc2c1C(=O)OCC(=O)c1ccc(F)cc1,-26.2%,?,-12.4,.,-21.8%,13.2%
COc1cc(/C=C2\SC(=Nc3ccccc3)N(CCc3c[nH]c4ccccc34)C2=O)ccc1OC(C)C(=O)O (stereo not given),-15.0%,0.0%,-32.1,?,1.9%,2.1%
